The results in this text go back to PubChem BioAssay (NCI).

Compounds without any hit were thinned out: in the full panel of roughly 83,000, 20% have a hit.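 Compound tested at a single concentration for 48 hours in 96-well plates; a percent growth value below 10 was scored as active.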 A number with no mark means an inactive call. The source made the active and inactive calls.

The subject of the test is MOLT-4 leukemia. The experiment in a line: NCI-60 one-dose screen, 48 h (100 = growth as untreated, 0 = no growth, -100 = all killed). Particulars: 10 µM unless noted. The protocol:
Growth inhibition of the MOLT-4 human tumor cell line is measured as a screen for anti-cancer activity. Cells are grown in 96 well plates and exposed to the test compound for 48 hours. Compounds are tested at a single concentration, which is 10^-5 M for most compounds. The reported endpoint is percent growth (GI% or GIPRCNT), where numbers from 0 - 100% represent growth inhibition, and numbers from -100% - 0 represent cell death. For example, a value of 40 represents 60% growth inhibition. A value of 0 means no net growth occurred over the course of the experiment. A value of -40 indicates 40% of cells at the beginning of the experiment died by the end of the experiment. A value of -100 means all cells are dead at the end of the experiment.
NCI-60 Human Tumor Cell Lines Screen was performed using the standard one-dose NCI protocol, which is described in more detail at https://dtp.cancer.gov/discovery_development/nci-60/default.htm.
Compounds with GIPRCNT values below 10 were considered active. Activity score was based on GIPRCNT using the following formula: […]
Score is 0 for GIPRCNT values of 100 or above, 50 for GIPRCNT values of 0, and 100 for GIPRCNT values of -100.
On to `COc1cc(CN2CCC(N3CCCC3=O)c3ccccc32)cc(OC)c1OC` (stereo not given), for which the growth is 72.4%. `CNC1=C([N+](=O)[O-])C(c2ccccc2O)C(C#N)=C(c2cccs2)O1` (stereo not given): the growth is 88.6%. Take `COc1ccc(C(=O)C(CN(C)C)c2ccc(OC)cc2)cc1` (stereo not given): the growth is 52.9%.

On to `O=C(O)c1ccccc1Oc1cc(-c2ccco2)nc(OCCN2CCOCC2)n1`, for which the growth is 101%. Take `O=S1(=O)NCCN1CCNc1nccc(-c2c(-c3cccc(O)c3)nc3sccn23)n1`: the growth was 110%. Take `CC(C)(C)OC[C@@H]1N=C(c2ccc(Br)cc2)Nc2nc3ccccn3c2C1=O`: the growth is 53.7%.

Take `C(=Nc1ccc(-c2ccc(N=Cc3ccccc3)cc2)cc1)c1ccccc1`: the growth was 83%.

With `CCCCOc1nc2ccc(C)cc2cc1/C=C/C(=O)/C=C(O)/C=C/c1cc2cc(C)ccc2nc1OCCCC`, the growth is 98.8%.

Take `Cn1c(=O)c2c(nc(N/N=C/c3ccccc3Cl)n2C)n(C)c1=O`: the growth was 95.7%. With `CNCCCn1c2c(c3ccc(Cl)cc3c1=O)C(=O)c1cc(OC)cnc1-2`, the growth is -29.9% (active). Regarding `COc1cc(OC)c2sc(-c3ccc(-n4cncc4-c4ccc(OC)c(N)c4)cc3)nc2c1`, the growth was 58.3%. Regarding `CN(C)CCCn1c(=O)c2cc([N+](=O)[O-])ccc2c2cnc3[nH]ccc3c21`, the growth is 8.62% (active).

In the case of `COc1ccc(C2NC(=O)c3cc4c(cc3N2)OCO4)cc1` (stereo not given), the growth is 16.5%. Next, `O=C(CCCN1CCC(O)(c2ccc(Br)cc2)CC1)c1ccc(F)cc1`: 60.3%; `O/N=C/c1ccncc1`: 111%. For the compound `CCOC(=O)CCN(CCC(=O)OCC)c1ccccc1`, the growth is 96.5%. Take `CSc1ccc(/C=C2\C=C(CC(=O)NCc3ccc(C(=O)c4ccccc4)cc3)c3cc(F)ccc32)cc1`: the growth is 9.47% (active). For `CCN(CC)CCNC(=O)C(F)(F)C(F)(F)C(F)(F)F`, the growth is 109%. In the case of `C[Si](C)(C)C(c1ccccc1)c1ccccc1`, the growth is 81.8%. As to `COc1ccc2nc3ccccc3c(NCc3ccc(C)cc3)c2c1`, the growth was 0.305% (active). Turning to `C=CCN1C(=O)/C(=c2\sc3n(c2=O)C2C(NN=3)N(CC)C(=O)N2CC)c2ccccc21` (stereo not given), the growth is 19.1%. Regarding `Nc1c(N)c2ccccc2c2ccccc12`, the growth is 100%. Regarding `CCN(CC)CCCCCCCCNc1c2ccc(Cl)cc2nc2ccc(OC)cc12`, the growth is -45.8% (active). Next, `N/N=C(\C(=N\N)c1ccccc1)c1ccccc1`: 81.2%; `Oc1ccc(-c2nc3ccccc3s2)cc1CN(Cc1ccccn1)Cc1ccccn1`: 2.86% (active); `O=[N+]([O-])c1ccc(SSc2ccc([N+](=O)[O-])cc2Cl)c(Cl)c1`: 78.1%. For `CC1OC(n2c3ccccc3c3c4c(c5c6ccccc6[nH]c5c32)C(=O)N(CCN2CCOCC2)C4=O)CC(O)C1O` (stereo not given), the growth is 6.7% (active).

On to `COc1cc2ccc(C(C)=O)cc2cc1OC`, for which the growth is 127%. Next, `c1ccc(CCn2cccc2)nc1`: 18.7%.

For the compound `Clc1cc(Cl)cc(-c2cnc3nonc3n2)c1`, the growth is 92.9%. For the compound `O=C(CCl)Nc1cc(O)c2c(c1)C(=O)c1cccc(O)c1C2=O`, the growth is -56.3% (active).

`O=S(=O)(Nc1ccc2ccccc2c1)N1CCCCC1`: the growth was 64.5%.

As to `CC[C@H](C)[C@H](N)C(=O)O`, the growth was 116%. Turning to `CCN(CCC#N)c1ccccc1`, the growth is 101%.

For the compound `N#Cc1ccc(-c2ccc(-c3cccs3)o2)cc1F`, the growth is 66.3%. For the compound `COc1ccc(-c2cnnn2-c2nonc2-n2cccc2)cc1`, the growth is 5.61% (active). Turning to `C=C(c1ccc(C(=O)NCCCn2ccnc2)cc1)c1cc2c(cc1C)C(C)(C)CCC2(C)C`, the growth is 11.1%.

Regarding `COc1cccc(NC(=O)OC(C)C)c1`, the growth is 99%. In the case of `CCN(CC)CCCC(C)Nc1c(-c2ccccc2)cnc2cc(Cl)ccc12` (stereo not given), the growth was 48.5%. With `C[C@@H]1CC2C3CCC4=CC(=O)C=C[C@]4(C)[C@@]3(Cl)[C@@H](O)C[C@]2(C)[C@@]1(OC(=O)c1ccco1)C(=O)CCl` (stereo not given in full), the growth is 31.5%.
